# This is part of a sample that, as a whole, favours compounds with a hit. Of some 83,000 tested, about 20% had one in any assay.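 Testing used 96-well plates and a 48-hour single-concentration exposure. Example: -40 means 40% of the starting cells died.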 A number with no mark means an inactive call. Calls of active or inactive are those of the source. How the source made its calls: active means growth percent below 10; inactive means the rest.
# Tested on: MDA-MB-468 breast
# Test: NCI-60 one-dose screen, 48 h (100 = growth as untreated, 0 = no growth, -100 = all killed)
# Details: 10 µM unless noted
row,SMILES,growth
1,Cc1nc([P+](c2ccccc2)(c2ccccc2)c2ccccc2)c(N2CCCCC2)o1,0.108% (active)
2,CCCCc1nc2c(N)nc3ccccc3c2n1Cc1ccc(OC)cc1,41.2%
3,Cc1ccc2nc3ccccc3c(NCc3ccc(Cl)cc3)c2c1,-21.7% (active)
4,CCN(CC)CCNc1ccc(N=Nc2cnc3ccccc3c2)c2ccccc12,-64.5% (active)
5,CCOC(=O)c1cnc2c(N=Nc3ccc(OC)cc3)c(N)nn2c1N,116%
6,CC(C)/C=N/NC(N)=S,19.3%
7,COC1=C(c2ccccc2)C(=O)C(OC)=C(c2ccccc2)C1=O,43%
8,Cc1ncc(C(=O)Nc2ccc(CN3CCN(C)CC3)c(C(F)(F)F)c2)cc1C#Cc1cnc(N)c2ncccc12,63.1%
9,O=C(Nc1ccc(Cl)cc1Cl)Nc1ccc(-c2cccnc2)cc1N1CCC(CO)CC1,23%
10,O=C(CNC1C2CC3CC(C2)CC1C3)Sc1nnc2sc3ccccc3n12 (stereo not given),102%
11,C=C1C(=O)O[C@H]2[C@H]1CC/C(COC(=O)NCc1ccc(Cn3c(=O)sn(CCCI)c3=O)cc1)=C\CC[C@@]1(C)O[C@@H]21,-28.8% (active)
12,O=C(Nc1ccccc1)Nc1nc2ccc([N+](=O)[O-])cc2s1,-22.6% (active)
13,CCN1C(=O)N(CC)C2C1NN=c1s/c(=C3\C(=O)N(C)c4ccccc43)c(=O)n12 (stereo not given),13.4%
14,O=C(CSc1nc(-c2ccccc2)[nH]c1S(=O)(=O)c1ccccc1)NC1CC1,4.04% (active)
15,CN1CCN(Cc2ccc(NC(=O)c3cncc(C#Cc4cnn5cccnc45)c3)cc2C(F)(F)F)CC1,25.4%

# Source: PubChem BioAssay (NCI)
